Data reported in PubChem BioAssay.
Where “and” joins values, the source holds several entries; their conditions need not be identical. Equal values may be shown once. Calls of active or inactive are those of the source.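 How the source made its calls: active means compounds whose cell count with miR-34 switched on is under 0.7 times the count with it off; inactive means the rest.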

Experiment: viability loss with induced miR-34 in A549 – imaging, A549 dox-inducible miR-34, nuclei and caspase counts, primary screen (AID 1347080); further: test concentration not given here
Details: A549 miR-34 inducible, Hoechst nuclei count, 48 h
[1] = stronger effect = lower value, cell number ratio, induced over uninduced
[2] = measured here: relative caspase fold change +Dox/-Dox
[3] = measured here: total cells with miR-34 induction, stronger effect = lower value
[4] = measured here: total cells without miR-34 induction

Row | SMILES | fold change [1] | fold change [2] | cell count [3] | cell count [4]
1 | CCCCC[C@H](O)/C=C/[C@H]1CC[C@H](O)[C@@H]1C/C=C\CCCC(=O)O | 0.956 (inactive) | 1.76 | 6120 | 6400
2 | O=C(c1cccs1)c1ccc(OCCCO)c(Cl)c1Cl | 0.896 (inactive) | 0.529 | 5620 | 6270
3 | CC(C)[C@H](O)CC[C@@H](C)[C@H]1CC[C@H]2[C@@H]3CC=C4C[C@@H](O)CC[C@]4(C)[C@H]3CC[C@]12C | 0.898 (inactive) | 0.825 | 5260 | 5860
4 | CCCCCCCCCCCCC(=O)N[C@H]1CCOC1=O | 0.915 (inactive) | 1.35 | 5190 | 5670
5 | CCCC/C=C\CCCCCCCC(=O)OC | 1.02 (inactive) | 0.704 | 5700 | 5570
6 | CCCCC/C=C\C/C=C\C/C=C\C/C=C\CCCCN1C(=O)C=CC1=O | 0.86 (inactive) | 0.663 | 5540 | 6440
7 | NC(=O)c1cccc(-c2cccc(OC(=O)NCCCCCCc3ccccc3)c2)c1 | 0.904 (inactive) | 0.743 | 5110 | 5650
8 | CCCCCCCCCCCCC/C=C/[C@@H](O)[C@H](CO)NC(=O)CCCCC | 0.988 (inactive) | 0.834 | 5840 | 5910
9 | CC(Sc1nc2ccccc2[nH]1)C(=O)N/N=C/c1cc(Br)ccc1O (stereo not given) | 1.01 (inactive) | 1.43 | 6060 | 6010
10 | N[C@@H](CSCCB(O)O)C(=O)O | 1.01 (inactive) | 1.73 | 6340 | 6260
11 | CC(C)[C@H](O)C(=O)O | 0.982 (inactive) | 1.05 | 5470 | 5570
12 | O=C(O)CCC/C=C\C[C@@H]1[C@@H](/C=C/C(F)(F)COc2ccccc2)[C@H](O)C[C@@H]1O | 1.03 (inactive) | 1.05 | 5600 | 5440
13 | O=C(O)CCCCCC[C@H]1C(=O)C[C@@H](O)[C@@H]1/C=C/[C@@H](O)Cc1ccccc1 | 1.03 (inactive) | 1.38 | 5710 | 5540
14 | CCOC(=O)c1ccnc(C(=O)OCC)c1 | 0.975 (inactive) | 0.9 | 5540 | 5690
15 | CCCCCCCCCCOc1ccc(OCC(=O)Cn2cc(C(=O)OC)c3cc(C(=O)O)ccc32)cc1 | 0.961 (inactive) | 0.386 | 6240 | 6490
16 | CC#CCC(C)[C@@H](O)/C=C/[C@@H]1[C@H]2C/C(=C\CCCC(=O)O)C[C@H]2C[C@H]1O (stereo not given in full) | 0.903 (inactive) | 1.4 | 4970 | 5500
17 | CCCCC/C=C\C/C=C\C/C=C\CCCCC(=O)OC | 1.06 (inactive) | 0.952 | 6900 | 6530
18 | CC(C)(O)c1ccccc1CC[C@H](SCC1(CC(=O)O)CC1)c1cccc(/C=C/c2ccc3ccc(Cl)cc3n2)c1 | 1.04 (inactive) | 0.195 | 5500 | 5280
19 | CCCCC/C=C\C=C\[C@H](O)CCCCCCCC(=O)O | 1.01 (inactive) | 1.02 | 5810 | 5740
20 | N[C@@H](CCC(=O)N[C@@H](CSN=O)C(=O)NCC(=O)O)C(=O)O | 0.991 (inactive) | 0.986 | 5550 | 5600

Row | SMILES | fold change [1] | fold change [2] | cell count [3] | cell count [4]
21 | CCCCC[C@@H](O)/C=C/[C@H]1[C@H](O)CC(=O)[C@@H]1C/C=C\CCCC(=O)O | 0.971 (inactive) | 1.57 | 6000 | 6180
22 | CCCCC/C=C\CCCCCCCCCCCCC(=O)O | 0.9 (inactive) | 1.51 | 4990 | 5540
23 | NC1=NC(=O)/C(=C/c2ccc(O)cc2)S1 | 1.06 (inactive) | 1.49 | 6100 | 5780
24 | CCCCC[C@H](O)/C=C/[C@H]1[C@H](O)CC(=O)[C@@H]1CCCCCCC(=O)NCCO | 0.954 (inactive) | 1.4 | 5990 | 6270
25 | O=C(O)CCC/C=C\C[C@@H]1[C@@H](/C=C/[C@@H](O)C2CCCCC2)[C@H](O)C[C@@H]1O | 0.938 (inactive) | 1.34 | 5910 | 6300
26 | CCCCC[C@H](O)/C=C/[C@@H]1[C@@H](C/C=C/CCCC(=O)O)[C@H](O)C[C@H]1O | 0.95 (inactive) | 1.55 | 5260 | 5540
27 | CCCCC/C=C\C/C=C\C/C=C\C/C=C\CCCC(=O)S[C@H](COCCCCCCCCCCCCCCCC)COP(=O)([O-])OCC[N+](C)(C)C | 1.09 (inactive) | 0.9 | 5810 | 5360
28 | CC/C=C/C[C@H](O)/C=C/[C@H]1[C@H](O)CC(=O)[C@@H]1C/C=C\CCCC(=O)O | 0.915 (inactive) | 1.46 | 5700 | 6230
29 | [O-]/[N+](=N/O[C@@H]1O[C@H](CO)[C@H](O)[C@H](O)[C@H]1O)N1CCCC1 | 0.904 (inactive) | 0.427 | 6560 | 7260
30 | O=C(O)CCCCCC[C@H]1C(=O)NC(=O)N1CCC(O)C1CCCCC1 (stereo not given in full) | 1.09 (inactive) | 1.38 | 6150 | 5640
31 | CCCCCCCCCCCCCCCNC(=O)C1CCCCC1 | 1.13 (inactive) | 0.274 | 6830 | 6070
32 | Nc1nc2[nH]c(=O)[nH]c2c(=O)[nH]1 | 0.901 (inactive) | 0.746 | 6070 | 6740
33 | CCCCC/C=C\C/C=C\CCCCCCCC(=O)O[C@H](COC(=O)CCCCCCCCCCCCCCC)COP(=O)(O)OCCN | 0.789 (inactive) | 0.779 | 4540 | 5760
34 | CCCCC[C@H](O)/C=C/[C@H]1[C@H](O)CC(=O)[C@@H]1CC(=O)CCCCC(=O)O | 0.96 (inactive) | 1.25 | 6410 | 6680
35 | CC1=C(CC/C(C)=C/CCC2C=CC(C3=CC(=O)OC3O)OC2O)C(C)(C)CCC1 (stereo not given) | 0.908 (inactive) | 0.704 | 1170 | 1290
36 | C[C@@H](O)CCC[C@@H](O)/C=C/[C@@H]1[C@@H](CCCCCCC(=O)O)[C@@H](O)C[C@H]1O | 0.879 (inactive) | 1.31 | 5220 | 5940
37 | CCCCC[C@H](O)/C=C/[C@@H]1[C@H]2CC(CCCCC(=O)O)O[C@H]2C[C@H]1O (stereo not given in full) | 0.937 (inactive) | 1.39 | 6700 | 7150
38 | CCCCC[C@H](O)/C=C/[C@H]1CCC(=O)[C@@H]1CCCCCCC(=O)O | 0.938 (inactive) | 1.33 | 5360 | 5720
39 | CC/C=C\C/C=C\C/C=C\C/C=C\CCCCC(=O)OCC | 1.03 (inactive) | 1.28 | 5830 | 5650
40 | CCCCCC/C=C\CCCCCCCCCCOC(C)=O | 0.943 (inactive) | 0.538 | 5570 | 5900

Row | SMILES | fold change [1] | fold change [2] | cell count [3] | cell count [4]
41 | CCCCCCCCCCCCCCCCCC(=O)NCCS(=O)(=O)O | 1.11 (inactive) | 0.61 | 6120 | 5530
42 | CCCCCCCCCCCCCCCC(=O)OC[C@H](COP(=O)([O-])OCC[N+](C)(C)C)OC(=O)CCCCCCCC(=O)O | 0.924 (inactive) | 0.678 | 5760 | 6240
43 | CCCCC[C@H](O)/C=C/[C@@H]1[C@@H](C/C=C/CCCC(=O)O)[C@@H](O)C[C@H]1O | 0.9 (inactive) and 0.944 (inactive) | 1.55 and 0.855 | 5350 and 5640 | 5940 and 5970
44 | CCCCC/C=C\C/C=C\C/C=C\CCCCCCC(=O)OCC | 1.05 (inactive) | 0.794 | 6480 | 6160
45 | CCCCC[C@H](O)/C=C/[C@H]1[C@@H](O)CC(=O)[C@@H]1CCCCCCC(=O)O | 0.965 (inactive) | 1.07 | 5320 | 5510
46 | CC(C)=CCC/C(C)=C/CC/C(C)=C/CC[C@]1(C)CCc2c(C)c(O)c(C)c(C)c2O1 | 0.928 (inactive) | 0.656 | 5490 | 5920
47 | CCCCCCCC/C=C\CCCCCCCC(=O)NCCS(=O)(=O)O | 0.992 (inactive) | 0.63 | 6150 | 6200
48 | CCCCC/C=C\C=C\C(O)CCCCCCCC(=O)OC[C@@H](COC(=O)CCCCCCC/C=C\C=C\C(O)CCCCC)OC(=O)CCCCCCC/C=C\C=C\C(O)CCCCC (stereo not given in full) | 1.03 (inactive) | 1.09 | 5890 | 5740
49 | CCCCCCCC/C=C\CCCCCCCCCCCC(=O)O | 1.01 (inactive) | 0.826 | 6030 | 5990
50 | CCCCC[C@H](O)/C=C/[C@@H]1[C@@H](C/C=C\CCCC(=O)NCC)[C@@H](O)C[C@H]1O | 0.749 (inactive) | 1.63 | 5570 | 7440
51 | CCCCCCCC/C=C\CCCCCCCCCCCCCC(=O)N[C@@H](CO)[C@H](O)/C=C/CCCCCCCCCCCCC | 0.996 (inactive) | 0.823 | 5810 | 5830
52 | Clc1ccc(/C=C/c2cc(Cl)cc(Cl)c2)cc1 | 1.02 (inactive) | 0.743 | 5370 | 5270
53 | CCOC(=O)/C=C/[C@H](CC(C)C)NC(=O)[C@H](CO)NC(=O)[C@@H](NC(=O)c1cccc(O)c1C)C(C)C | 0.61 (active) | 0.781 | 3640 | 5980
54 | CC(C)CCC[C@@H](C)[C@H]1CC[C@H]2[C@@H]3CC(=O)[C@@]4(O)C[C@@H](O)CC[C@]4(C)[C@H]3CC[C@]12C | 0.89 (inactive) | 2.89 | 5340 | 6000
55 | Cn1c([N+](=O)[O-])cc[n+]1C | 0.892 (inactive) | 0.659 | 8620 | 9670
56 | OC[C@H]1O[C@H](O[C@H]2[C@H](O)[C@@H](O)[C@H](O)O[C@@H]2CO)[C@H](O)[C@@H](O)[C@@H]1O | 0.99 (inactive) | 0.551 | 8780 | 8870
57 | CCCCCCCCCCCCCCCCCCCC(=O)NCCO | 1.07 (inactive) | 0.773 | 6530 | 6100
58 | CCCCCCCCCCCCCCCC(=O)OC[C@H](COP(=O)([O-])OCC[N+](C)(C)C)OC(=O)CCCC(=O)/C=C/C(=O)O | 1 (inactive) | 0.771 | 5760 | 5760
59 | CC1CCN=C(N)C1 (stereo not given) | 0.966 (inactive) | 0.767 | 6190 | 6410
60 | CCC(C)[C@H]1O[C@]2(C=C[C@@H]1C)C[C@@H]1C[C@@H](C/C=C(\C)[C@@H](OC3C[C@H](OC)C(O[C@H]4C[C@H](OC)[C@@H](NC(C)=O)[C@H](C)O4)[C@H](C)O3)[C@@H](C)/C=C/C=C3\CO[C@@H]4[C@H](O)C(C)=C[C@@H](C(=O)O1)[C@]34O)O2 (stereo not given in full) | 1.03 (inactive) | 0.79 | 4370 | 4250
